ChEMBL document CHEMBL4513216, “Probing the Open Global Health Chemical Diversity Library for Multistage-Active Starting Points for Next-Generation Antimalarials” (ACS Infect Dis, 2020)
In all, about 69,000 compounds went through this assay and about 8,600 (12%) showed an effect of 50% or more. Only a selection was taken, and strong results are over-represented in it overall.

What follows are compounds tested on Plasmodium berghei (assay: Screen against P. berghei liver stage (PbLuc), transformed with Luciferase, at 10uM). Conditions: tested at 10 uM.
Assay type: functional, HepG2

Point of comparison: COc1cc(N2CC[C@@H]3OCCN(C)[C@H]3CC2)ncn1, INHIBITION 39.4%. Against it:
- Nc1nc(C2CCN(C(=O)c3cnccn3)CC2)cs1 — lower, 38.2%
- Cn1ncc2c(=O)[nH]c(CN3CCCC3c3cccc(F)c3)nc21 (stereo not drawn) — lower, -29.9%
- CCCS(=O)(=O)N1CCOC2(COCCN(C(C)=O)C2)C1 (stereo not drawn) — higher, 60%
- CCS(=O)(=O)N1CCOC2(COCCN(C(C)=O)C2)C1 (stereo not drawn) — lower, 18.7%
- CC(=O)N1CCOCC2(C1)CN(S(C)(=O)=O)CCO2 (stereo not drawn) — lower, 18.7%
- CCCn1nc2c(cc1=O)CN(CC(=O)Nc1ccncc1)CC2 — higher, 40.3%
- CNc1nccnc1C1CN(Cc2ccc(OCC(=O)O)cc2)CCO1 (stereo not drawn) — lower, 26.7%
- CS(=O)(=O)NCc1cn2c(n1)CN(Cc1ccoc1)CC2 — lower, -4.02%
- Cc1cc(C)n(CC2CCCN2CCCS(C)(=O)=O)n1 (stereo not drawn) — lower, 3.5625%
- O=C(c1ccc(CNC2CCSC2)cc1)N1CCCC1 (stereo not drawn) — lower, -4.12%
- Cc1noc(C)c1Cc1nc(N(C)C)no1 — lower, 19.9%
- CC(C(=O)NCCc1cccs1)N1CCC(n2ccnc2)CC1 (stereo not drawn) — higher, 42.1%
- CC(C(=O)Nc1ccc2ccccc2c1)N1CCC(n2ccnc2)CC1 (stereo not drawn) — higher, 48.8%
- CC(C(=O)Nc1ncccn1)N1CCC(n2ccnc2)CC1 (stereo not drawn) — higher, 54.4%
- CCc1nc(C)c(CN2CCN(c3ncnc4c(C)csc34)CC2)[nH]1 — lower, 4.35%
- CCc1nc(C)c(CN2CCN(c3ncnc4scc(C)c34)CC2)[nH]1 — lower, 30.5%
- Cc1n[nH]c(CN2CCN(c3ncnc4scc(C)c34)CC2)c1Cl — higher, 68.2%
- CCC(=O)N1CCC(c2nc(C)ncc2-c2ccncc2)CC1 — lower, 19.2%
- CCN1CCC2(CC1)CC(NCc1ccncc1)c1ccccc1O2 (stereo not drawn) — higher, 43.9%
- CC(C)NC(=O)c1cc2c(nc1N(C)C)CCN(S(=O)(=O)C1CC1)CC2 — lower, -37.9%
- CC(C)Cn1ncc(C(=O)O)c1C1CC1 — lower, 14.3%
- CC(C)Cn1ncc(C(=O)NS(=O)(=O)C2CCCC2)c1C1CC1 — higher, 58.8%
- O=C(NS(=O)(=O)c1ccccc1)c1ccccc1F — lower, 14.8%
- CCc1c(C(=O)Nc2ccc(F)c(C(=O)NC)c2)cnn1CC(C)C — lower, 30.9%
- CC(C)Cn1ncc(C(=O)NS(=O)(=O)c2ccccc2)c1C1CC1 — higher, 79.7%
- CCC1c2ccsc2CCN1C(=O)NCc1cccnc1N(C)C (stereo not drawn) — lower, 16.97%
- Cn1cc(CN2CCC(c3cc(CCO)[nH]n3)C2)cn1 (stereo not drawn) — higher, 39.8%
- COc1cc(N2CCCC(c3nccn3CCN(C)C)C2)nc(N)n1 (stereo not drawn) — lower, -40.3%
- COc1cc(N2CCC(c3nccn3CCCN(C)C)CC2)nc(N)n1 — lower, -10.9%
- CN(C)CCn1ccnc1C1CCN(c2cc(N)nc(N)n2)CC1 — higher, 50.5%
- COc1ccccc1Cc1cncc(N2CC(C(=O)O)C2)n1 — lower, 10%
- CC(C)N1CCC(c2nc3ccc(-c4ccnn4C)cn3n2)CC1 — lower, 8.52%
- CN1CCN(C(=O)c2cccc(CN3CCOCC3)c2)CC1 — lower, 22.3%
- CN(C)CCCC(=O)NC1CC(C)(C)Cc2nc(C(C)(C)C)ncc21 (stereo not drawn) — lower, 22%
- Cc1sc(C(=O)NC(C)C)cc1S(=O)(=O)N(C)C — lower, -16.8%
- O=C(O)CCCC(=O)Nc1cnn(COc2ccc(F)cc2Cl)c1 — lower, 4.52%
- O=C(Nc1cnn(Cc2ccc(F)cc2Cl)c1)C1CC1 — lower, -10.8%
- COCCNC(=O)Cn1cc(NC(=O)c2cccc(Cl)c2Cl)cn1 — lower, -3.83%
- COCC(=O)Nc1cnn(COc2ccc(F)cc2Cl)c1 — lower, 0.348%
- COCCC(=O)Nc1cnn(COc2ccc(F)cc2Cl)c1 — higher, 50.4%
- O=C(Nc1cnn(COc2ccc(F)cc2Cl)c1)C1CC1 — higher, 71.3%
- CCn1c(Cn2cncn2)nnc1C1CCN(C2CCNCC2)CC1 — lower, -3.51%
- OC(CN1CCC(c2ccn[nH]2)CC1)c1cc(F)ccc1F (stereo not drawn) — lower, -4.94%
- O=C(CCc1nc(C2CC2)no1)c1ccccc1 — lower, -12.2%
- Cc1nccn1Cc1nnc(C2CCCN(c3cnccn3)C2)n1C (stereo not drawn) — lower, 11.5%
- CCOC(=O)c1s/c(=N\C(=O)COc2cnc(C)cc2O)[nH]c1C — lower, 3.52%
- Cc1ccc(N2C[C@@H]3OCCN(CC4CC4)[C@@H]3C2)nn1 — lower, 35.5%
- COCCN1CCN(Cc2ccco2)Cc2ccc(C)nc21 — lower, 23.1%
- COCCN1CCN(c2cc(OC)ncn2)Cc2ccc(C)nc21 — lower, 30.3%
- COCCN1CCN(c2cccc(C)n2)Cc2ccc(C)nc21 — higher, 53.9%
- COCCN1CCN(c2ccc(C)nn2)Cc2ccc(C)nc21 — higher, 51.2%
- CCCS(=O)(=O)N1CCN(CCOC)c2nc(C)ccc2C1 — lower, 29.8%
- COCCN1CCN(Cc2c(C)noc2C)Cc2ccc(C)nc21 — lower, 33%
- COc1cc(N2CC[C@@H]3[C@@H](CC2)OCCN3CC2CC2)ncn1 — higher, 81%
- COCCN1CCN(c2ccc(C)nn2)Cc2cccnc21 — lower, -2.03%
- COc1cc(N2CCN(CC3CC3)c3nc(C)ccc3C2)ncn1 — higher, 69.3%
- Cc1ccc2c(n1)N(CC1CC1)CCN(S(=O)(=O)C1CC1)C2 — lower, -63.5%
